Test [1] can be described thus: ATG_GLI_CIS: Attagene CIS-FACTORIAL HepG2 Assay for human Zinc Finger Protein GLI1 (AID 2282945). As to conditions: HepG2, Attagene cis-factorial reporter mRNA, GLI element; actives raise or lower the signal. Summed up: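 Bidirectional curve fits relative to DMSO, using reporter mRNA levels from RT-PCR plus capillary electrophoresis. Cells were HepG2 transiently carrying cis-regulated reporter constructs, harvested 24 h after dosing.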

Test [2] concerns the target Bile acid receptor (Homo sapiens) (UniProt Q96RI1). Put plainly: ATG_IR1_CIS: Attagene CIS-FACTORIAL HepG2 Assay for human Nuclear Receptor Subfamily 1 Group H Member 4 (NR1H4), IR1 submotif (AID 2282946). As to conditions: IR1 reporter transcription, actives raise or lower the signal. In a few lines: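 HepG2 cells transiently transfected with multiplexed cis-element reporter units read endogenous transcription factor activity. After 24 h compound exposure, reporter mRNA was quantified by RT-PCR, fluorescent labelling, HpaI digestion and capillary electrophoresis; bidirectional fitting versus DMSO baseline.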

Test [3] is described as follows: ATG_GRE_CIS: Attagene CIS-FACTORIAL HepG2 Assay for human Glucocorticoid Response Elements (GRE) (AID 2282947). As to conditions: HepG2 GRE cis-reporter, Attagene multiplex mRNA; actives raise or lower the signal. Summed up: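 Reporter transcripts read by RT-PCR with capillary electrophoresis fluorescence after a 24 h chemical exposure of HepG2 cells transiently transfected with multiple cis-element reporter units. Gain or loss fitted against DMSO.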

Test [4] is described as follows: ATG_ISRE_CIS: Attagene CIS-FACTORIAL HepG2 Assay for human Interferon Regulatory Factor 1 (IRF1) binding to an Interferon-Stimulated Response Element (ISRE) (AID 2282948). As to conditions: HepG2 ISRE cis-reporter (Attagene), mRNA transcription readout; actives raise or lower the signal. In a few lines: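 Endogenous transcription factor activity read as reporter transcript abundance via RT-PCR and capillary electrophoresis. HepG2 cells transiently transfected, 24 h chemical exposure. Gain or loss fitted against DMSO baseline.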

Test [5] is described as follows: ATG_M_32_CIS: Attagene CIS-FACTORIAL HepG2 Assay for M32 Transcription Factor (Internal Marker) (AID 2282949).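 Further: background control marker of the multiplexed CIS panel rather than a real target.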 Particulars: HepG2 Attagene cis-factorial M32 reporter, mRNA; actives raise or lower the signal. Summed up:
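HepG2 transfectants (cis-regulated reporter transcription units) dosed 24 h. Reporter mRNA by RT-PCR plus CE, analysed as gain or loss relative to DMSO.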

A short description of test [6]: ATG_M_06_CIS: Attagene CIS-FACTORIAL HepG2 Assay for M06 Transcription Factor (Internal Marker) (AID 2282950). Particulars: HepG2 Attagene CIS-FACTORIAL M06 internal marker reporter; actives raise or lower the signal. Summed up: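 Read-out is fluorescence of labelled reporter cDNA fragments resolved by capillary electrophoresis after RT-PCR. Cells: HepG2 carrying transfected cis-promoter reporter units, treated 24 h. Gain or loss of signal fitted relative to DMSO.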

In test [7] the target is Hepatocyte nuclear factor 6 (Homo sapiens) (UniProt Q9UBC0). As to the kind of experiment: ATG_HNF6_CIS: Attagene CIS-FACTORIAL HepG2 Assay for human Hepatocyte Nuclear Factor 6 (HNF6) (AID 2282952). Particulars: HepG2 Attagene cis-factorial HNF6 reporter transcription; actives raise or lower the signal. In a few lines:
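Endogenous transcription factor activity in human HepG2 liver cells was captured through cis-regulated reporter constructs. After 24 h treatment, reporter mRNA was measured by RT-PCR with capillary electrophoresis, and activity was fitted in both directions relative to DMSO.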

The target of test [8] is Heat shock factor protein 1 (Homo sapiens) (UniProt Q00613). Put plainly: ATG_HSE_CIS: Attagene CIS-FACTORIAL HepG2 Assay for human Heat Shock Transcription Factor 1 (HSE) (AID 2282953). Particulars: HepG2 HSE cis-reporter, Attagene RNA transcription; actives raise or lower the signal. In a few lines: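 HepG2, transient MRTU transfection, cis-promoter reporters (endogenous TF activity). 24 h compound. RNA → oligo(dT) RT → PCR → 6-FAM primer extension → HpaI cut → CE. Bidirectional fit vs DMSO.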

Test [9] in a line: ATG_MRE_CIS: Attagene CIS-FACTORIAL HepG2 Assay for human Metal Responsive Element (MRE) (AID 2282954). Particulars: HepG2 MRE cis-reporter transcription, Attagene multiplex; actives raise or lower the signal. Summed up: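 Endogenous MRE-dependent transcription read as reporter mRNA in transiently transfected human HepG2 cells at 24 h. RNA reverse-transcribed, PCR-amplified, labelled and resolved by capillary electrophoresis; gain or loss relative to DMSO.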

A short description of test [10]: ATG_PBREM_CIS: Attagene CIS-FACTORIAL HepG2 Assay for human Phenobarbital-responsive Enhancer Module (PBREM) (AID 2282955). As to conditions: HepG2 PBREM cis-reporter, Attagene multiplexed transcription; actives raise or lower the signal. Summed up:
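HepG2 cells transiently transfected with multiple cis-regulated reporter units measure endogenous transcription factor activity; 24 h compound exposure. Reporter mRNA quantified by RT-PCR, fluorescent labelling, HpaI digestion and capillary electrophoresis; bidirectional fit versus DMSO.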

In test [11] the target is Paired box protein Pax-6 (Homo sapiens) (UniProt P26367). As to the kind of experiment: ATG_Pax6_CIS: Attagene CIS-FACTORIAL HepG2 Assay for human Paired Box 6 (PAX6) (AID 2282956). Particulars: HepG2 CIS-FACTORIAL PAX6 reporter transcription, RNA readout; actives raise or lower the signal. Summed up: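 Read-out is reporter transcript level, measured by RT-PCR with fluorescent primer extension and capillary electrophoresis after 24 h dosing of transfected HepG2 cells. Activity in either direction fitted relative to DMSO control.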

Test [12] can be described thus: ATG_PXRE_CIS: Attagene CIS-FACTORIAL HepG2 Assay for human Pregnane X Receptor Element (PXRE) (AID 2282957). As to conditions: HepG2 Attagene CIS-FACTORIAL PXRE reporter, mRNA; actives raise or lower the signal. Summed up:
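Endogenous transcription factor activity in HepG2 was gauged through induction of reporter mRNA driven by a cis-regulating promoter element, sampled 24 h post-treatment. Activity was fitted in both directions against DMSO negative control.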

The nature of test [13]: ATG_PPRE_CIS: Attagene CIS-FACTORIAL HepG2 Assay for human Peroxisome Proliferator-activated Response Element (PPRE) (AID 2282958). As to conditions: HepG2 PPRE cis-element reporter, Attagene transcription factor profiling; actives raise or lower the signal. In a few lines: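 HepG2 cells are transiently transfected with multiplexed cis-promoter reporter units to report endogenous PPAR activity. After 24 h dosing, reporter mRNA is read by RT-PCR and capillary electrophoresis. Fitting is bidirectional against DMSO.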

A short description of test [14]: ATG_RORE_CIS: Attagene CIS-FACTORIAL HepG2 Assay for human RAR-related Orphan Receptor Element (RORE) (AID 2282959). Particulars: HepG2 Attagene cis-factorial RORE reporter, mRNA; actives raise or lower the signal. Summed up:
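HepG2 cells carrying transiently transfected cis-regulated reporter units; RORE-driven reporter mRNA quantified 24 h post-dosing by RT-PCR, 6-FAM primer extension, HpaI digestion and capillary electrophoresis. Bidirectional fit versus DMSO.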

Test [15] in a line: ATG_Sox_CIS: Attagene CIS-FACTORIAL HepG2 Assay for human SRY-box transcription factor (SOX) (AID 2282960). Particulars: HepG2 Attagene cis-factorial SOX reporter, mRNA; actives raise or lower the signal. In a few lines: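 HepG2 cells transiently transfected with multiple cis-regulated reporter units, then dosed for 24 h. Reporter mRNA quantified by RT-PCR, fluorescent labelling, HpaI digestion and capillary electrophoresis; bidirectional fit versus DMSO.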

For test [16], the target named is Transcription factor Sp1 (Homo sapiens) (UniProt P08047). Put plainly: ATG_Sp1_CIS: Attagene CIS-FACTORIAL HepG2 Assay for human Specificity Protein 1 (Sp1) (AID 2282961). Particulars: HepG2 Sp1 cis-reporter transcription, actives raise or lower the signal. In a few lines:
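HepG2 cells transiently transfected with multiplexed cis-regulated reporter constructs, chemical exposure 24 h. Reporter mRNA quantified by RT-PCR with capillary electrophoresis; bidirectional fit relative to DMSO.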

A short description of test [17]: ATG_SREBP_CIS: Attagene CIS-FACTORIAL HepG2 Assay for human Sterol Regulatory Element Binding (SREBP) (AID 2282962). As to conditions: HepG2 Attagene cis-factorial SREBP reporter, mRNA; actives raise or lower the signal. Summed up: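 Endogenous SREBP activity read as cis-element-driven reporter transcript in transiently transfected HepG2, 24 h post-dosing; quantified via RT-PCR plus capillary electrophoresis of fluorescent fragments. Gain or loss of signal fitted relative to DMSO baseline.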

Test [18] has as its target Signal transducer and activator of transcription 3 (Homo sapiens) (UniProt P40763). Put plainly: ATG_STAT3_CIS: Attagene CIS-FACTORIAL HepG2 Assay for human Signal Transducer and Activator of Transcription 3 (STAT3) (AID 2282963). Particulars: HepG2, Attagene cis-factorial STAT3 reporter transcription; actives raise or lower the signal. In a few lines: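 Readout is reporter transcript quantified by RT-PCR and capillary electrophoresis, with 6-FAM primer extension and HpaI digestion. Total RNA is taken 24 h after dosing transiently transfected HepG2 carrying cis-regulated reporter units. Bidirectional fit against DMSO.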

Test [19] can be described thus: ATG_TA_CIS: Attagene CIS-FACTORIAL HepG2 Assay for human TA Basal Promoter (AID 2282964). As to conditions: HepG2 Attagene CIS-factorial TA basal promoter reporter; actives raise or lower the signal. Summed up: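 Read-out: fluorescent reporter-transcript fragments resolved by capillary electrophoresis after RT-PCR and HpaI digestion. Source: HepG2 cells carrying transiently transfected multi-reporter cis constructs, treated 24 h. Endpoint fitted bidirectionally relative to DMSO.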

For test [20], the target named is Hypoxia-inducible factor 1-alpha (Homo sapiens) (UniProt Q16665). As to the kind of experiment: ATG_HIF1a_CIS: Attagene CIS-FACTORIAL HepG2 Assay for human Hypoxia Inducible Factor 1 (HIF1A) (AID 2282951). As to conditions: HepG2 Attagene cis-factorial HIF1a reporter transcription; actives raise or lower the signal. In a few lines:
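HepG2 cells transiently transfected with multiple cis-regulated reporter transcription units measure endogenous transcription factor activity. After 24 h exposure, reporter mRNA is quantified by RT-PCR with 6-FAM labelling, HpaI digestion and capillary electrophoresis. Bidirectional fitting against DMSO.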

The source made the active and inactive calls. How the source made its calls: active means hit-call score of the fitted dose curve at least 0.9, where 1 is the maximum; inactive means score below 0.9.

Sequence of Hepatocyte nuclear factor 6 (Homo sapiens) (Q9UBC0 whole entry, looked up): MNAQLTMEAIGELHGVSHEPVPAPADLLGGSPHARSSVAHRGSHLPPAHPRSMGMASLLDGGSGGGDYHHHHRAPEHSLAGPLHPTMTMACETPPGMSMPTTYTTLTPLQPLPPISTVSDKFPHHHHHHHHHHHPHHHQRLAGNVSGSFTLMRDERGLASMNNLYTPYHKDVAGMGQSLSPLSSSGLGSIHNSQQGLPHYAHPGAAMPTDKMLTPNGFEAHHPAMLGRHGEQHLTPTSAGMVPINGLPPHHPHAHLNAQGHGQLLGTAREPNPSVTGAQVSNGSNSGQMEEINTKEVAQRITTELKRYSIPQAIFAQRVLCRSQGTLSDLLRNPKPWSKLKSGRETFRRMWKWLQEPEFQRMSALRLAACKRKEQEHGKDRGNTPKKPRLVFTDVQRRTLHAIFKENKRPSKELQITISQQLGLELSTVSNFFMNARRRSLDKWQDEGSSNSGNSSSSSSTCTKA
Sequence of Transcription factor Sp1 (Homo sapiens) (P08047 whole entry, looked up): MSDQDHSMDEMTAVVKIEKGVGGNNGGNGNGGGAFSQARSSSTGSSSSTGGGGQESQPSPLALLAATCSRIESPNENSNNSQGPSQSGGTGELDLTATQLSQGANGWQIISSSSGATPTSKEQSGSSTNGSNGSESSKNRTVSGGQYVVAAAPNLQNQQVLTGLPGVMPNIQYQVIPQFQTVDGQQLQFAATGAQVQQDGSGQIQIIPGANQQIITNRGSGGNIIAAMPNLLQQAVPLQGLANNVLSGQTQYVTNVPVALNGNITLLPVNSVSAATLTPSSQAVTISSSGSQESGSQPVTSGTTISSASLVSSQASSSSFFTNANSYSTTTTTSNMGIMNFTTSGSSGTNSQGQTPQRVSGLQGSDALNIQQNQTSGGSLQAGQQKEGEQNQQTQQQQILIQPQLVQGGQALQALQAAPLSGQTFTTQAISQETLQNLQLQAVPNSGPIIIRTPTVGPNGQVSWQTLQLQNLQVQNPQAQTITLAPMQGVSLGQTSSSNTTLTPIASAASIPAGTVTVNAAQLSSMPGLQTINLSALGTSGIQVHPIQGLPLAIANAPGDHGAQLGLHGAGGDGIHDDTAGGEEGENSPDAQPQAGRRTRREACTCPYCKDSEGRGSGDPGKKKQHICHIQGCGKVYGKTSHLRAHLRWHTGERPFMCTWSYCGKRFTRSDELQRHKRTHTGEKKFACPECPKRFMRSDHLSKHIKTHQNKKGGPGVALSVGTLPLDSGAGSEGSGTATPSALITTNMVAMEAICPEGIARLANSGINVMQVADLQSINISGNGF
Sequence of Heat shock factor protein 1 (Homo sapiens) (Q00613 whole entry, looked up): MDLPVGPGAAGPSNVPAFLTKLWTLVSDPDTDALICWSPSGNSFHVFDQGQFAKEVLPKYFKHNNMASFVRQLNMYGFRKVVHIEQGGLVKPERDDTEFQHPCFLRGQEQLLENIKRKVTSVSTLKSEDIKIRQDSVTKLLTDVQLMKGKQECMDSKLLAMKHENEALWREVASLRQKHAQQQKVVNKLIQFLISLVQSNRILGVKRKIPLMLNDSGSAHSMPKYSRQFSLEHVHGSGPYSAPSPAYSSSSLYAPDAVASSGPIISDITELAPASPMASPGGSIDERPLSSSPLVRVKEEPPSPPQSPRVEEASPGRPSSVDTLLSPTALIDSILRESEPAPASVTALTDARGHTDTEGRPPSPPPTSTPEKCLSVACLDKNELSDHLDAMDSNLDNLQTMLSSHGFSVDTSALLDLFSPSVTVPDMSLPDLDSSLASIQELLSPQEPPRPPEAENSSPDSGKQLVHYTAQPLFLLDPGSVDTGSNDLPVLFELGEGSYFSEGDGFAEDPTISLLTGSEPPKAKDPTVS
Sequence of Signal transducer and activator of transcription 3 (Homo sapiens) (P40763 whole entry, looked up): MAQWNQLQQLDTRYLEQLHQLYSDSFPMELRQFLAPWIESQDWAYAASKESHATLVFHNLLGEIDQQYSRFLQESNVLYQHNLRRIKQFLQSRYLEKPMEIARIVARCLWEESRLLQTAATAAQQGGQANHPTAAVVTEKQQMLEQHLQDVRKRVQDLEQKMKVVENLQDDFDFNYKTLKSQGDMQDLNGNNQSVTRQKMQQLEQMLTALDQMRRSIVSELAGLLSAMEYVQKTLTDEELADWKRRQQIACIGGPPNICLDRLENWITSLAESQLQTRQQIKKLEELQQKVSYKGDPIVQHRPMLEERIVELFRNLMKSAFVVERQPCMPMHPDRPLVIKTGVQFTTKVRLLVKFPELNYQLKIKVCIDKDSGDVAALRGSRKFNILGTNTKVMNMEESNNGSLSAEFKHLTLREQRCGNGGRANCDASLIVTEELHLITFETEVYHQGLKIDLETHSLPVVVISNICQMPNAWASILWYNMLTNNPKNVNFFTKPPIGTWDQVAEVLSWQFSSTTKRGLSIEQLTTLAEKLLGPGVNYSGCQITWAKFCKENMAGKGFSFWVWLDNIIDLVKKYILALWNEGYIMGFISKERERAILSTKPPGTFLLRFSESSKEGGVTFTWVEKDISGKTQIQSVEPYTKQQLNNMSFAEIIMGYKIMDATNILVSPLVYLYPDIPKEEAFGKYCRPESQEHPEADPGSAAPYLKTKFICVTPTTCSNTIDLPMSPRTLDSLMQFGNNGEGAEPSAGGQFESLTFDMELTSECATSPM
Sequence of Bile acid receptor (Homo sapiens) (Q96RI1 whole entry, looked up): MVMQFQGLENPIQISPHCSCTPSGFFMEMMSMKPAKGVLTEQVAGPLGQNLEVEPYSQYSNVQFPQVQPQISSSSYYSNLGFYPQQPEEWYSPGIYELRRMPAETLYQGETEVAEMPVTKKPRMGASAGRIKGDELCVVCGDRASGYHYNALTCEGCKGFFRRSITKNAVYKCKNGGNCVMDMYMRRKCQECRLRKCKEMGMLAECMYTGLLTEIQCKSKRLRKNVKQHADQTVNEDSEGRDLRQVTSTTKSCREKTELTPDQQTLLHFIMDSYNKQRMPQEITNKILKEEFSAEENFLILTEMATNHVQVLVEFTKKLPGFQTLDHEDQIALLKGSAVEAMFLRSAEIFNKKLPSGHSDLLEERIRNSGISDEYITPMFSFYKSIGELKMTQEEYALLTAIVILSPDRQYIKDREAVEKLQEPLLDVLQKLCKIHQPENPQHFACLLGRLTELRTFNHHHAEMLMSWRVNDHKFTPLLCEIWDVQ
Sequence of Hypoxia-inducible factor 1-alpha (Homo sapiens) (Q16665 whole entry, looked up): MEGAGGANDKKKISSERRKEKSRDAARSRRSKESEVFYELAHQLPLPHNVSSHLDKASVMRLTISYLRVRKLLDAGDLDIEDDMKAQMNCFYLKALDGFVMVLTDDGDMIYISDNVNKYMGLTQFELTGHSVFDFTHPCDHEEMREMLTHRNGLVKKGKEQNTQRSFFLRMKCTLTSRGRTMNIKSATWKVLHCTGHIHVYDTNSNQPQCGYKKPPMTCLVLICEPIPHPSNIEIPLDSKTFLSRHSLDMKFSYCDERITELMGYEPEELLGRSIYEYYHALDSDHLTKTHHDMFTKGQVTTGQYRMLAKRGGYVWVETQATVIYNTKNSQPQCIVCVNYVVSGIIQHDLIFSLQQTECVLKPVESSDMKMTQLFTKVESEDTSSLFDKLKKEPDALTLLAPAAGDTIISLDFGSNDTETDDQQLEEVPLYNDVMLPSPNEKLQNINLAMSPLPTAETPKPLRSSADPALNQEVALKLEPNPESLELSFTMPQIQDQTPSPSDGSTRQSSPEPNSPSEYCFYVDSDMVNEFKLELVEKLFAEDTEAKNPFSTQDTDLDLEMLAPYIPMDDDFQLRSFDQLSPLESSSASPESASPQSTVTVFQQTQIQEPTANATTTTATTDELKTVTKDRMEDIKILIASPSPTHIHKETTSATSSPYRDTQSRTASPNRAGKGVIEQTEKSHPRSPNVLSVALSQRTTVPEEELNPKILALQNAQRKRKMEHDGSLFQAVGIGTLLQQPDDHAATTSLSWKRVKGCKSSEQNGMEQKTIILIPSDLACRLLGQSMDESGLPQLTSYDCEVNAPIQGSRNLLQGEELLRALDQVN
Sequence of Paired box protein Pax-6 (Homo sapiens) (P26367 whole entry, looked up): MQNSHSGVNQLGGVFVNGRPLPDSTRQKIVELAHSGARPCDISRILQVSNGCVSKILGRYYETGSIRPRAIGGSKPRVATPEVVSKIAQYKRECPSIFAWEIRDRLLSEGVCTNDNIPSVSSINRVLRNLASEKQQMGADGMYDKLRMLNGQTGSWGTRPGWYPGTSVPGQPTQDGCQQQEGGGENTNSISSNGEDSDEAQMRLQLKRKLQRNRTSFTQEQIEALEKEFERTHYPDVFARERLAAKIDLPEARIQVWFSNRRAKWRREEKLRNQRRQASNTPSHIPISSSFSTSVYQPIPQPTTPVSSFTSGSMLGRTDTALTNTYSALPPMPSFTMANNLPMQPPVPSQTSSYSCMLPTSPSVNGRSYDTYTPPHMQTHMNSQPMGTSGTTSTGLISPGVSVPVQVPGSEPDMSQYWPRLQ

For the compound `FC(F)(F)C(F)(F)C(F)(F)CC1CO1` (configuration not stated), the call in test [1], in test [2], in test [3], in test [4], in test [5] and in [6] was inactive. The call in test [7], in test [8], in test [9], in test [10], in test [11] and in test [12] was inactive. The compound was classed as inactive in test [13], in test [14], in test [15], in test [16], in test [17] and in test [18]. The result in test [19] was inactive.

As for `CC(=O)C=O`, the compound was called inactive in [1], in [2], in [3], in test [4], in test [5] and in [6]. The compound was classed as inactive in test [20], in [7], in test [8], in test [9], in test [11] and in test [12]. For the same compound, the compound was classed as inactive in [13], in test [14], in [15], in test [16], in test [17] and in test [19].

As for `C=CC(=O)OCCC(F)(F)C(F)(F)C(F)(F)C(F)(F)F`, the outcome in [1], in test [2], in [3], in test [4], in test [5] and in [6] was inactive. In addition, the outcome in test [7], in test [8], in test [9], in test [10], in [13] and in test [14] was inactive. The compound was classed as inactive in test [15], in [16], in [17] and in test [18]. The AC50 (as a rule, the concentration giving half of the maximal activity seen) in [12] was 43.8 µM (active).

For `COC(F)(C(F)F)C(F)(F)F` (configuration not stated), the call in test [1], in test [2], in test [3], in test [4], in test [5] and in [6] was inactive. In addition, the outcome in test [20], in [7], in test [8], in [9], in test [12] and in test [13] was inactive. For the same compound, the compound was classed as inactive in test [14], in [15], in [16], in test [17], in test [18] and in test [19].

These data come from PubChem BioAssay (EPA / NIEHS).
